Records with an inconclusive call do not appear. Active and inactive are the calls of the source. Unless noted, calls follow the shape of the dose curve; as a rule, active = well fitted curve in the direction sought with a large enough effect; inconclusive = small, poorly fitted or top-dose-only effect, or another doubt; inactive = no such curve, though single readings can be large; an effect the other way counts as inactive or inconclusive.
Tests used:
[1] = target: Luciferin 4-monooxygenase (Photinus pyralis) (UniProt P08659); experiment: Biochemical firefly luciferase enzyme assay for NPC (AID 624030);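 also: purified P. pyralis luciferase at 10 nM with luciferin and ATP substrate; nearly all actives have a fitted effect of over 70% in size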
Summary of the method: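 Direct inhibition of firefly luciferase enzyme (10 nM final, 50 mM Tris Acetate) assessed by luminescence within 5 minutes. Percent activity scaled between DMSO and PTC124 positive control, with concentration-effect curves classified by fit quality and response.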

[2] = S16 Schwann cell PMP22 intronic element firefly luciferase assay (AID 624032); also: nearly all actives have a fitted effect of over 30% in size
Summary of the method: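 Luciferase reporter of PMP22 intronic-element expression in stably transfected S16 rat Schwann cells, read by ONE-Glo luminescence after 24 h compound exposure at 37 C. Activity scaled between DMSO (0%) and positive-control PTC124; concentration-effect curves quality-classified.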

CP194 = experiment: qHTS profiling for inhibitors of Plasmodium falciparum proliferation (AID 504749); also: nearly all actives have a fitted effect of over 60% in size; also: potency is read from the fitted curve at half-maximal effect; conditions: P. falciparum in erythrocytes, SYBR Green DNA, 72 h; series mostly up to 28.7 µM
Summary of the method: (§1)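 In a 72 h erythrocytic culture (37 C, humidified, 5% CO2) at 2.5% hematocrit and 0.3% starting parasitemia, compounds were tested; SYBR Green I in detergent lysis buffer stained parasite DNA overnight.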

CP260 = experiment: as above; conditions: P. falciparum in erythrocytes, SYBR Green DNA, 72 h; series mostly up to 28.7 µM
Summary of the method: as §1

CP297 = experiment: as above; conditions: P. falciparum in erythrocytes, SYBR Green DNA, 72 h; series mostly up to 28.7 µM
Summary of the method: as §1

CP315 = experiment: as above; conditions: P. falciparum in erythrocytes, SYBR Green DNA, 72 h; series mostly up to 28.7 µM
Summary of the method: as §1

DIV14 = experiment: as above; conditions: P. falciparum in erythrocytes, SYBR Green DNA, 72 h; series mostly up to 28.7 µM
Summary of the method: as §1

ICS = experiment: as above; conditions: P. falciparum in erythrocytes, SYBR Green DNA, 72 h; series mostly up to 28.7 µM
Summary of the method: as §1

JCK = experiment: as above; conditions: P. falciparum in erythrocytes, SYBR Green DNA, 72 h; series mostly up to 28.7 µM
Summary of the method: as §1

TAB165 = experiment: as above; conditions: P. falciparum in erythrocytes, SYBR Green DNA, 72 h; series mostly up to 28.7 µM
Summary of the method: as §1

[3] = qHTS Assay for Identification of Small Molecule Antagonists for Thrombopoietin (TPO) Signaling Pathway (AID 918); conditions: TPO-dependent cell signaling reporter, antagonist mode; also: potency is read from the fitted curve at half-maximal effect; nearly all actives have a fitted effect of over 60% in size
Summary of the method: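 Luminescence read-out: GPIIb-promoter luciferase in Ba/F3 cells carrying human TPO receptor. Compounds added with 26 pM TPO (EC50), 24 hrs, 37 C, 5% CO2; cells deprived of IL-3 overnight beforehand. Inhibition of signal scored.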

[4] = target: DNA dC->dU-editing enzyme APOBEC-3G (Homo sapiens) (UniProt Q9HC16); experiment: qHTS for inhibitors of Vif-A3G interactions: Validation (AID 588379)
Summary of the method: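 Yellow fluorescence (Ex 488, Em 500-530) of Vif-coexpressing HeLa A3G-eYFP cells, scanned by Acumen cytometer, reports blocked A3G degradation. Cells plated at 700/well overnight at 37 deg C before compound addition, then a further overnight compound incubation at 37 deg C.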

[5] = target: Androgen receptor (Homo sapiens) (UniProt P10275); experiment: qHTS assay for small molecule antagonists of androgen receptor signaling (AID 588516; active = well fitted curve in the direction sought with a large enough effect in the signal ratio, with a control signal flat, not every such curve was filed as active; the % refers to the signal ratio)
Summary of the method: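 AR-UAS-bla-GripTite HEK 293 cells (2000/well, 5 h at 37 C) received compound titrations, then R1881 at 10 nM final; after 16 h at 37 C, CCF4 dye 2 h RT, beta-lactamase fluorescence read; IC50 from Hill fits.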

[6] = Confirmation and Secondary Assay for Modulators of Hemoglobin Beta Chain Splicing at IVS2 654 locus (AID 910);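 also: HeLa cells stably carrying EGFP split by mutant beta-globin IVS2-654 intron; per-well total GFP intensity by laser scanning cytometry after 2-day treatment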
Summary of the method: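 Readout: per-well total peak green fluorescence (488 nm ex, 500–520 nm em) from objects 5–250 µm, reflecting correct splicing of an EGFP-654 reporter. Compounds were applied for 2 days at 37 °C to overnight-plated HeLa EGFP-654 cells; controls were DMSO and 500 nM IVS2-654 PNA.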

[7] = Confirmation and Secondary Assay for Modulators of Hemoglobin Beta Chain Splicing at IVS2 705 locus (AID 930);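 also: HeLa cells stably expressing the EGFP-705 splicing reporter; GFP fluorescence per well restored by corrected splicing of the IVS2-705 intron in EGFP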
Summary of the method: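 First, HeLa EGFP-705 cells are seeded at 500/well in Optimem with 2% FCS and left overnight. Next, compound or DMSO is added for 2 days. Finally wells are laser-scanned and total peak GFP intensity scored.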

Measured: Potency

Androgen receptor (Homo sapiens), sequence (P10275 whole entry, looked up): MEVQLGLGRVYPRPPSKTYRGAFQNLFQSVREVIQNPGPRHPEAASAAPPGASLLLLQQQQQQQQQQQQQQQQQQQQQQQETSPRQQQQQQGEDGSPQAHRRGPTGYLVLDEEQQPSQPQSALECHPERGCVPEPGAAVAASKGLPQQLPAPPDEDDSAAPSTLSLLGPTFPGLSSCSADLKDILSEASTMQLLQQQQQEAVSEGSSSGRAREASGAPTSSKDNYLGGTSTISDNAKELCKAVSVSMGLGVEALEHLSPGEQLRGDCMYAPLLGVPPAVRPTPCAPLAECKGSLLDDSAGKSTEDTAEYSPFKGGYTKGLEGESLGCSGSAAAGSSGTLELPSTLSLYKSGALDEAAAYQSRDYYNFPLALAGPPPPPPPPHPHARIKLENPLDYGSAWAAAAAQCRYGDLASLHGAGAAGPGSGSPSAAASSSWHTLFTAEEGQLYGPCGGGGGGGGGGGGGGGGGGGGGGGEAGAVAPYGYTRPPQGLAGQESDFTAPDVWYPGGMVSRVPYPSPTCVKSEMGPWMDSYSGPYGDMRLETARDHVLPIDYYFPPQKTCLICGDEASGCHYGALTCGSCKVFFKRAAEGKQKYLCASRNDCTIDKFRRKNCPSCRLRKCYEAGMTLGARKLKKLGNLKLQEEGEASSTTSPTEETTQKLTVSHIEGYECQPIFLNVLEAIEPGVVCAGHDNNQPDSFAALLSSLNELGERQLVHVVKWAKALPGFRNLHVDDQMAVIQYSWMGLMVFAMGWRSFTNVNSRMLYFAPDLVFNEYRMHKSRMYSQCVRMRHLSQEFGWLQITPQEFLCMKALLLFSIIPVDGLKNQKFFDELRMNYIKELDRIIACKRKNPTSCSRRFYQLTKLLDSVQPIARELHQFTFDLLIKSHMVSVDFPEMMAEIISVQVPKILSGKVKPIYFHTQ
Luciferin 4-monooxygenase (Photinus pyralis), sequence (P08659 whole entry, looked up): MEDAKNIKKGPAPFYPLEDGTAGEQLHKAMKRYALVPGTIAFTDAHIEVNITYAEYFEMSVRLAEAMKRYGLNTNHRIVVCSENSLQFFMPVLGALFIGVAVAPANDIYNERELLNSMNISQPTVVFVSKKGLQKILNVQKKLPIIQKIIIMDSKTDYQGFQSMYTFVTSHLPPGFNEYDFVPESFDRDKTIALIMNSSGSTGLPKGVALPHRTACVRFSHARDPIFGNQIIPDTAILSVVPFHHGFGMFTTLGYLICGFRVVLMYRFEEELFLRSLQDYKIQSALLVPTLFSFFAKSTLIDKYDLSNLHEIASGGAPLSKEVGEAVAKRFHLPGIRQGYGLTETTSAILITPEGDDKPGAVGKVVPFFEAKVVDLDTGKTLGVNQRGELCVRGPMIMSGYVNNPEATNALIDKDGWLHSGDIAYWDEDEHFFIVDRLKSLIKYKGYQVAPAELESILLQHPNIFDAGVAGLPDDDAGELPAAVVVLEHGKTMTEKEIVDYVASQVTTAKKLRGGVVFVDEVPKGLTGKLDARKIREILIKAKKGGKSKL
DNA dC->dU-editing enzyme APOBEC-3G (Homo sapiens), sequence (Q9HC16 whole entry, looked up): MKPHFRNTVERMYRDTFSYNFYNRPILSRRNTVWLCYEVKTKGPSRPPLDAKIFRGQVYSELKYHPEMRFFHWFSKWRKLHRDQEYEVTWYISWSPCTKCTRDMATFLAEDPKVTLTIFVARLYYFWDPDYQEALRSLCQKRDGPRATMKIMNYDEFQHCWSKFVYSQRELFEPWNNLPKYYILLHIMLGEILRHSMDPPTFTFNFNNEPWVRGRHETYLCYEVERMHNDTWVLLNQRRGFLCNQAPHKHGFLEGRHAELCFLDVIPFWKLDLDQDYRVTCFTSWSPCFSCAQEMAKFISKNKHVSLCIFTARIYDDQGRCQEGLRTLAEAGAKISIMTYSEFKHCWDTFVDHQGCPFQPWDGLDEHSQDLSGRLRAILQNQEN

C[C@@H](Cc1ccc(O)cc1)NC[C@@H](O)c1cc(O)cc(O)c1
not listed: [3] | [4] | [5] | [6] | [7]
inactive: all other assays above

C[C@@H]1O[C@@H](O[C@H]2C[C@@H](O)[C@@]3(CO)[C@H]4[C@H](O)C[C@]5(C)[C@@H](C6=CC(=O)OC6)CC[C@]5(O)[C@H]4CC[C@@]3(O)C2)[C@@H](O)[C@H](O)[C@H]1O
inactive: [1] | CP260 | CP297 | DIV14 | ICS | JCK | TAB165

C=C[C@@H]1CN2CC[C@H]1C[C@H]2[C@H](O)c1ccnc2ccccc12
active: CP194 849 nM | CP260 794 nM | CP297 757 nM | CP315 1200 nM | DIV14 426 nM | ICS 224 nM | TAB165 355 nM
inactive: [1] | [2]

O=C1C[C@@H]2OCC=C3CN4CC[C@]56c7ccccc7N1[C@@H]5[C@@H]2[C@H]3C[C@H]46 (tested in a mixture with another compound)
inactive: [2]

CCn1cnc2c(Nc3cccc(Cl)c3)nc(N[C@@H]3CCCC[C@H]3N)nc21
active: [3] 2510 nM

CC(=O)c1c(O)c(C)c(O)c(Cc2c(O)c3c(c(C(=O)/C=C\c4ccccc4)c2O)OC(C)(C)C=C3)c1O
inactive: [4]
active: [3] 2510 nM

O=c1ccc(=O)[nH][nH]1
inactive: [5]

BrCC(Br)C1CCC(Br)C(Br)C1 (stereo not given)
inactive: [5]

O=[N+]([O-])c1ccc(O)c([N+](=O)[O-])c1
inactive: [6] | [7] | [5]

Reference: PubChem BioAssay (NCATS)
